# WRN helicase inh: qHTS for Inhibitors of WRN Helicase | 0.46% of 360,000 active | Potency, µM (series often up to 114 µM), without a hit: at the highest dose activity change, negative = inhibition, most hits filed as inhibitors | AID 651768, 2012 | Bifunctional 3'-5' exonuclease/ATP-dependent helicase WRN (Homo sapiens), Q14191 | WRN helicase unwinding, fluorescent forked duplex, kinetic; also: % is scaled to controls: 0 for no effect and ±100 for the full control effect; nearly all actives have a fitted effect of over 55% in size
#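 Primary qHTS, 1536-well format. 20 nM WRN + compound, 15 min RT; start with 100 nM forked fluorophore/quencher duplex, 2 mM ATP (final); kinetic read ex 525/em 598 nm.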
# Pol eta inh-1: qHTS for Inhibitors of Polymerase Eta; recombinant Pol eta, fluorescent DNA replication assay; DNA polymerase eta (Homo sapiens), Q9Y253; 1.2% of 390,000 active; Potency, µM (series often up to 114 µM), for the others: at the top dose activity change, negative = inhibition, hits mostly inhibitors; also: % is scaled to controls: 0 for no effect and ±100 for the full control effect
# Target sequence (Q9Y253 whole entry, looked up): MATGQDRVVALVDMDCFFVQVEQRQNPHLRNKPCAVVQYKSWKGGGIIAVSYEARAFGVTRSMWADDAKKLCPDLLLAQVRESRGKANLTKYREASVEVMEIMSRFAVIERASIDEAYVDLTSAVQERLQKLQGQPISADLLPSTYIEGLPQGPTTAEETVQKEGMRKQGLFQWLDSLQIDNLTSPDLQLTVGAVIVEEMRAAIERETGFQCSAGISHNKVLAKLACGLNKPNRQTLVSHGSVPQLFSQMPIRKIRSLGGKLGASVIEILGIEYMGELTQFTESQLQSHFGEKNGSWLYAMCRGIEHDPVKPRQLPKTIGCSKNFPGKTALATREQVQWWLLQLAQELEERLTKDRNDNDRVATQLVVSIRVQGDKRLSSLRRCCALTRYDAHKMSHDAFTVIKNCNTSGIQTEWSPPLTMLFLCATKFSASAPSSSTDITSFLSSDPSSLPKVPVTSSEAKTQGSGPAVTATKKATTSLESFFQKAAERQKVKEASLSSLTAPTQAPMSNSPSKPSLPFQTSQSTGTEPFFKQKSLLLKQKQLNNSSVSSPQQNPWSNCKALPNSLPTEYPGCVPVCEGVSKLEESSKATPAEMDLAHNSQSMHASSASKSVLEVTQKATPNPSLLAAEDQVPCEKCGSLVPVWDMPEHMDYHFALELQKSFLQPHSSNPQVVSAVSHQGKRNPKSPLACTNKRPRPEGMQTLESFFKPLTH
#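 Pol eta at 10 nM preincubated with compounds 15 min at room temperature; reaction started with fluorescent substrate (50 nM final) and read kinetically at 0 and 10 min.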
# Pol beta inh: qHTS Assay for Inhibitors of DNA Polymerase Beta; 1.3% of 340,000 active; P06746; Pol beta primer extension/strand displacement, fluorescence kinetic; Potency, µM (highest dose often 114 µM), without a hit: at the top dose activity change, negative = inhibition, most hits filed as inhibitors; AID 485314, 2010; also: % is scaled to controls: 0 for no effect and ±100 for the full control effect
#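 Values derive from four-parameter Hill fits of normalized kinetic data: reads at 0 and 10 min following addition of 50 nM substrate to 10 nM Pol beta preincubated 15 min with compound.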
# FEN1 inh: qHTS Assay for the Inhibitors of Human Flap endonuclease 1 (FEN1); 0.35% of 390,000 active; Recombinant FEN1 flap cleavage, fluorescence, 15 min; P39748; Potency, µM (doses to about 114 µM), for inactives: at the top dose activity change, negative = inhibition, hits mostly inhibitors; AID 588795, 2011; also: % is scaled to controls: 0 for no effect and ±100 for the full control effect; nearly all actives have a fitted effect of over 65% in size
#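 Compounds are tested as a concentration series against 10 nM FEN1; after a 15 min room-temperature preincubation, 50 nM substrate starts cleavage, with plate reads at 0 and 15 min. Normalized responses are fitted by a Hill equation.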
# Pol iota inh: qHTS for Inhibitors of Polymerase Iota | DNA polymerase iota (Homo sapiens), Q9UNA4 | Potency, µM (series often up to 115 µM), without a hit: top-dose activity, negative = inhibition, actives largely listed as inhibitors | Pol iota fluorescent replication assay, 10 min | 1% of 390,000 active
#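 Fluorescent replication assay read twice, at 0 min and 10 min after adding 50 nM (final) substrate. Enzyme (10 nM) and compounds were first incubated 15 min at room temperature; enzyme-free buffer wells were negative controls.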
# Pol kappa inh-1: qHTS for Inhibitors of Polymerase Kappa; DNA polymerase kappa (Homo sapiens), Q9UBT6; purified Pol kappa, fluorescent DNA synthesis assay, 10 min; Potency, µM (titrated, usually from 107 µM), for the others: at the highest dose activity, negative = inhibition, hits mostly inhibitors; 0.53% of 400,000 active; also: % is scaled to controls: 0 for no effect and ±100 for the full control effect
#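 Kinetic fluorescence screen: compound preincubated 15 min RT with 10 nM enzyme; 50 nM substrate (final) initiates; reads at 0/10 min.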
# TbPGK inh: qHTS for inhibitors of Phosphogylcerate Kinase: Hit Validation Screen. shares compounds with Pol kappa inh-1. TbPGK coupled GAPDH assay, Kinase-Glo luminescence. Potency, µM (highest dose often 57.5 µM), for the others: at the top dose activity change, negative = inhibition, most hits filed as inhibitors. 79% of 500 active. AID 686980, 2013; also: % is scaled to controls: 0 for no effect and ±100 for the full control effect; nearly all actives have a fitted effect of over 65% in size
# Pol iota confirm: qHTS for Inhibitors of Polymerase Iota: Confirmatory Assay for Cherry-picked Compounds; shares compounds with Pol kappa inh-1; Pol iota primer extension, TAMRA/BHQ fluorescence; Potency, µM, hits mostly inhibitors; 77% of 1,500 active; AID 720496, 2013
# Pol kappa inh-2: qHTS for Inhibitors of Polymerase Kappa: Confirmatory Assay for Cherry-picked Compounds; Potency, µM, usual class: inhibitors; AID 720501, 2013; shares compounds with Pol eta inh-1; 76% of 920 active; purified Pol-kappa, fluorescent strand-displacement substrate
# Pol eta inh-2: qHTS for Inhibitors of Polymerase Eta: Confirmatory Assay for Cherry-picked Compounds; shares compounds with Pol eta inh-1; 64% of 2,600 active; Pol eta primer extension, TAMRA/BHQ fluorescence, 10 min; Potency, µM, actives largely listed as inhibitors
# Active calls of the source: *; ? = inconclusive; · = no result given; ! = a repeat was not active; [ ] = dose if it differs, or a comment. The list is not random: actives were taken first. Their share in the collection is about 2.4%. Calls follow the shape of the dose curve; as a rule, active = well fitted curve in the direction sought with a large enough effect; inconclusive = small, poorly fitted or top-dose-only effect, or another doubt; inactive = no such curve, though single readings can be large; an effect the other way counts as inactive or inconclusive. Potency is read from the fitted curve at half-maximal effect.
SMILES,WRN helicase inh,Pol eta inh-1,Pol beta inh,FEN1 inh,Pol iota inh,Pol kappa inh-1,Pol iota confirm,Pol eta inh-2,others
COc1cccc(NC(=O)C(Cc2ccccc2)NS(=O)(=O)c2ccc3c(c2)oc(=O)n3C)c1 (centres undefined),·,-15%,23%,-16%,2%,-3%,·,·,
O=C(/C=C/c1ccc(F)cc1)Nc1nc2n(n1)C(c1ccc(Cl)cc1)C=C(c1ccccc1)N2 (centres undefined),·,-15%,3%,-1%,3%,-2%,·,·,
O=C(NN=C1CCCC1)c1cccc(O)c1,9%,7%,22%,18%,14%,-5%,·,·,
O=C1C=C(O)CC(c2ccco2)C1 (centres undefined),?,3.2µM*,6.3µM*,?,4.5µM*,?,75*,30*,Pol kappa inh-2=17*
Oc1ccccc1Oc1ncc(Br)c(N2CCOCC2)n1,2%,-10%,17%,-1%,10%,6%,·,·,
Cc1cc(O)c(C(C)C)cc1C1(c2cc(C(C)C)c(O)cc2C)OC(=O)c2ccccc21,-5%[57.1 µM],-26%,5%,0%,-2%,-4%,·,·,
CCOc1cc(/C=C2\C(=N)N3N=C(S(C)(=O)=O)SC3=NC2=O)ccc1OCCOc1cccc(OC)c1,56µM*,28µM*,?,-25%,?,-21%,?,85*,Pol kappa inh-2=75*
O=C1C=CC(n2cc(F)c(=O)[nH]c2=O)O1 (centres undefined),-14%,20µM*,·,·,·,·,·,?,TbPGK inh=18µM*
CCOc1ccc2nc(NC3=NCN(Cc4ccco4)CN3)nc(C)c2c1,·,·,13%,·,·,·,·,·,
O=C(Nc1cccc(F)c1)N1CCCC2(CCN(C(=O)c3cnccn3)CC2)C1,·,·,·,·,·,-9%[60.1 µM],·,·,
CCOc1ccc(C(=O)c2cn(Cc3ccccc3)c3c(F)cc(F)cc3c2=O)cc1,·,-19%,-10%,-9%,1%,-9%,·,·,
CCCSc1nc(C)c(-c2csc(C(C#N)=C3CCCC3)n2)cc1C#N,?,45µM*,-103%,-18%,?,?,67*,34*,
CN(C)c1ccc(C(=O)Oc2cc(O/N=[N+](\[O-])N(C)C)c([N+](=O)[O-])cc2[N+](=O)[O-])cc1,·,·,·,?,37%,-11%,·,·,
N#C/C(=C\c1ccc(O)c(O)c1)C(=O)c1ccc(O)c(O)c1,0.17µM*,0.13µM*!,0.063µM*,1.4µM*,1.1µM*,0.34µM*,0.75*,0.67*,TbPGK inh=0.33µM*;Pol kappa inh-2=0.38*
O=C(O)C1(C(=O)O)CCCC1,4%,-5%,·,5%,-13%,-6%,·,·,
O=C(O)CCN1C(=O)/C(=C\c2cccc(Oc3ccccc3)c2)SC1=S,?,40µM*,?,?,25µM*,?,?,76*,
CCc1ccc(S(=O)(=O)c2nnn3c2nc(NCCC(C)C)c2cc(Cl)ccc23)cc1,·,-14%,14%,-15%,8%,-3%,·,·,
CC(=O)Oc1ccc(C(=O)Nc2cccc(C(=O)NC(C)(C)C)c2)cc1,-7%,-10%,-14%,-8%,56%,3%,·,·,
COc1ccc(N2Cc3cccc(C(=O)Nc4cccc(F)c4)c3C2=O)cc1,·,·,14µM*,4%,79µM*,?,38*,76*,Pol kappa inh-2=12*
CCn1c(C)cc(C(=O)COC(=O)c2ccccc2[N+](=O)[O-])c1C,3%,-19%,·,4%,3%,-5%,·,·,TbPGK inh=15µM*
CCc1cc2ccc(OC)cc2nc1SCC(=O)N1CCN(C(=O)c2ccco2)CC1,-1%,-17%,12%,1%,-2%,-2%,·,·,
CCOC(=O)c1noc2nc(C)n(Cc3cccc(C#N)c3)c(=O)c12,·,4%,36%,-5%,50%,-3%[60.1 µM],·,·,
COc1ccc(NC(=O)Nc2cc(-c3cn4cccnc4n3)ccc2C)cc1,·,-19%,0%,-6%,21%,3%,·,·,
COc1cc(/C=C(\C#N)c2nc3ccccc3[nH]2)ccc1OCc1ccc(F)cc1,·,79µM*,11µM*,?,?,-21%,67*,?,
CCC(COC)Oc1cc(NCc2ccccc2)c2ncn(C(C)C)c2c1 (centres undefined),?,79µM*,·,?,3.2µM*,5%,47*,76*,
SMILES,WRN helicase inh,Pol eta inh-1,Pol beta inh,FEN1 inh,Pol iota inh,Pol kappa inh-1,Pol iota confirm,Pol eta inh-2,others
Cc1[nH]n(C(N)=S)c(=O)c1N=Nc1cccc([N+](=O)[O-])c1C,-4%,-10%,-9%,4%,-5%,-4%,·,·,
O=C(CCN1C(=O)/C(=C/c2ccco2)SC1=S)Nc1ccc(O)cc1C(=O)O,32µM*,5.6µM*,22µM*,35µM*,4.5µM*,?,47*,30*,Pol kappa inh-2=13*
COC(=O)c1ccccc1NC(=O)c1cc2ccccn2n1,·,-11%,?,-8%,18%,7%,·,·,
COc1ccc(CCNC(=O)c2cc(-c3ccco3)nc3ccccc23)cc1,?,8.9µM*,·,-15%,22µM*,79µM*,34*,67*,
COc1cc(C)cc(C(=O)O)c1C1=C(O)c2cccc(O)c2C(=O)C1=O,?,16µM*,28µM*,?,35µM*,50µM*,34*,24*,
N#Cc1ccccc1N1CCN(C(=O)c2ccc(NC(=O)c3ccc(Br)o3)cc2)CC1,-26%,22µM*,·,-7%,22µM*,71µM*,?,76*,Pol kappa inh-2=?
